ERAP1 HTS inh – inhibitors of human ERAP1 aminopeptidase; inhibition, % at 10.7 µM; Q9NZ08; AID 652197; recombinant ERAP1, Leu-AMC fluorescence, 60 min; 340,000 tested, 0.15% active;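 active means mean replicate inhibition of at least 30%, or all replicates individually reaching that 30% level; inactive means mean below 30% and not every replicate reaching it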;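 further: 0% = neutral control wells and 100% = L-leucinethiol positive control wells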
Casp6 inh – inhibitors of human caspase-6; inhibition, % at 12.5 µM; purified caspase-6, Z-VEID-R110 cleavage fluorescence; AID 686996; 350,000 tested, 0.53% active;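 active means mean inhibition across replicates at least about 35%, with every replicate also reaching that limit, limit read from the data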;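 further: 0% = median of neutral control wells and 100% = no fluorescence left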
FGF22 binding – FGF22 (human) thermal shift binding. Q9HCT0. recombinant FGF22 thermal shift, SYPRO orange fluorescence; percent of sucrose octasulfate shift, DMSO zero. activity (Tm shift, normalised), % at 9.99 µM. 340,000 tested, 1.5% active;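 active means mean Tm shift, scaled 0 neutral to 100 positive control, at about 1.3% or above, every replicate too, limit read from the data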
Target sequence (Q9HCT0 whole entry, looked up): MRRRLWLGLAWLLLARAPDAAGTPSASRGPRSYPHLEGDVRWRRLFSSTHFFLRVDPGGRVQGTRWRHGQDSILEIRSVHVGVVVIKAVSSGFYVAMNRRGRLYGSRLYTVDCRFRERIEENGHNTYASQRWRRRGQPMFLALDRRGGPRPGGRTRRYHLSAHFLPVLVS
SIRT5 block – blocks human SIRT5 desuccinylation of peptide. Q9NXA8. Purified SirT5, succinyl-peptide AMC, trypsin-coupled fluorescence. inhibition, % at 15 µM. 330,000 tested, 1.1% active. AID 652115; in the data active means inhibition above about 15%
Target sequence (Q9NXA8 whole entry, looked up): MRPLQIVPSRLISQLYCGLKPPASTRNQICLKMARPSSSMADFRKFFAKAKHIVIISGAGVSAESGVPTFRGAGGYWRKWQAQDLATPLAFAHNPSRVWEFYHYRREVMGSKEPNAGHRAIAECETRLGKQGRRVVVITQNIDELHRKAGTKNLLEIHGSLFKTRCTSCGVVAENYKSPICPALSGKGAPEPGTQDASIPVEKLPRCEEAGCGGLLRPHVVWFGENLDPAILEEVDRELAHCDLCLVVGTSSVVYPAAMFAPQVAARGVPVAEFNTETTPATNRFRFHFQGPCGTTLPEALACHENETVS
Numbers without * were called inactive; · = no result given. Compounds with a hit are over-represented: about 3.1% of the library has one in this group of screens.

SMILES	ERAP1 HTS inh	Casp6 inh	FGF22 binding	SIRT5 block
CC(=O)N1[C@H](CO)[C@H](c2ccc(C#CC3CCCCC3)cc2)[C@H]1CNCC(C)C	1	0	·	2
O=C(Cc1ccccc1)N1CC2(C1)[C@H](c1ccccc1)[C@H](CO)N2C(=O)Cc1ccccc1	-1	1	0	1
CCCc1nn2c(=O)cc(CSCC(=O)Nc3nnc(CC)s3)nc2s1	1	-2	0	-1
CN(C)c1ccc(/C=N/NC(=O)c2ccc3nc[nH]c3c2)cc1	7	0	1	2
CO[C@H]1CN(C)C(=O)c2ccc(NC(=O)Nc3cc(F)ccc3F)cc2OC[C@H](C)NC[C@@H]1C	2	-5	0	0
COc1cc(OC)c(C(=O)OCN2C(=O)c3ccccc3C2=O)cc1OC	-1	-5	0	4
CC1=CC(C)(C)N(C(=O)CN2C(=O)CCC2=O)c2ccccc21	-1	0	43*	-2
C[C@@H]1CN([C@H](C)CO)S(=O)(=O)c2ccc(-c3cncnc3)cc2O[C@@H]1CN(C)C(=O)c1ccc2c(c1)OCO2	0	0	0	-1
COc1ccc(S(=O)(=O)N(C)C[C@@H]2Oc3ccc(NS(=O)(=O)c4ccc(Cl)cc4)cc3C(=O)N([C@@H](C)CO)C[C@H]2C)cc1	-1	-5	0	4
O=C(O)c1c2c(nc3ccccc13)/C(=C/c1cccc([N+](=O)[O-])c1)CCC2	-3	3	42	97*
O=C1Nc2ccccc2C1(O)c1ccccc1O (stereo not given)	-1	6	0	-1
CC(=O)N1CCc2c(sc(NC(=O)C3COc4ccccc4O3)c2C(N)=O)C1 (stereo not given)	1	2	0	2
O=C(NCc1ccccc1)[C@@H]1[C@@H](CO)[C@@H]2Cn3c(ccc(-c4cccc(F)c4)c3=O)[C@H]1N2	-2	-1	0	-33
CCN(CC)c1ccc(C(=O)NNC(=O)CCl)cc1	-3	0	44*	-6
O=C1N=c2ccccc2=C1c1sc(=S)n(NC(=O)c2cccc(O)c2)c1O	2	2	17*	1
COC(=O)C[C@@H]1CC[C@H]2[C@H](COc3ccc(NC(=O)Nc4ccc(C#N)cc4)cc3C(=O)N2C)O1	-1	1	0	-3
Cc1ccc(NC(=O)/C=C/c2cccc(C(F)(F)F)c2)cc1	0	-2	18*	2
CO[C@H]1CN(C)C(=O)c2cc(NC(=O)c3nc4ccccc4s3)ccc2OC[C@@H](C)N(Cc2cccnc2)C[C@@H]1C	1	-2	0	·
CC(Oc1ccccc1)C(=O)Nc1cccc(NC(=O)c2ccco2)c1 (stereo not given)	·	39*	0	1
COc1cccc(OCc2nnc(-c3cccs3)o2)c1	-3	-1	43*	-1
Cc1c(C(=O)c2ccc(N(C)C)cc2)c2ccccn2c1CCC#N	5	7	0	112*
COc1ccc(/C=N/NC(=O)c2snnc2C)c(OC)c1OC	2	-2	43*	2
CCCC(C)C(=O)Nc1ccc(S(N)(=O)=O)cc1 (stereo not given)	-6	2	·	11
CSc1nsc(SCC(=O)Nc2ccccc2C(=O)O)n1	-1	3	1.5*	-6
Cc1noc(C)c1NC(=O)N(C)C[C@H]1Oc2c(NS(=O)(=O)c3ccccc3)cccc2C(=O)N([C@@H](C)CO)C[C@H]1C	2	-1	0	3
SMILES	ERAP1 HTS inh	Casp6 inh	FGF22 binding	SIRT5 block
O=C(COC(=O)c1ccc(S(=O)(=O)NCc2ccco2)cc1)Nc1ccc(Cl)cn1	1	46*	0	0
CCCn1c(N)c(N(CCOC)C(=O)/C=C/c2ccc(C(=O)OC)cc2)c(=O)[nH]c1=O	4	2	43*	0
C[C@@H]1CN([C@@H](C)CO)C(=O)Cc2cc(NS(=O)(=O)c3cn(C)cn3)ccc2O[C@H]1CN(C)C(=O)NC1CCCCC1	·	·	0	·
CN1[C@H](C(=O)NC2Cc3ccccc3C2)[C@@H](CO)[C@@H]2Cn3c(ccc(-c4cccnc4)c3=O)[C@@H]21	1	4	0	4
CN1N=C(C(C)(C)C)CSC1=Nc1ccccc1	-1	37*	0	-2
Cc1ccc(C(NC(=O)N2CCN(C)CC2)C(Cl)Cl)cc1F (stereo not given)	1	1	44*	3
CC1=CC(C)(C)[N+](C)=CN1c1ccccc1	51*	-7	0	·
CSc1ncccc1C(=O)OCC(=O)Nc1cccc(S(=O)(=O)N2CCOCC2)c1	4	4	43*	·
CC(=O)N(Cc1ccccc1)Cc1nc2sc(C)c(C)c2c(=O)[nH]1	4	1	44*	0
O=C(c1cc(S(=O)(=O)N2CCOCC2)c(Cl)cc1Cl)N1CCN(S(=O)(=O)c2cccc(F)c2)CC1	0	5	43*	·
Cn1c(SCc2ccc(C#N)cc2)nnc1-c1ccccc1	2	-2	·	21*
O=C(Nc1ccc(F)cc1)N[C@H]1CC[C@H](CCn2cc(-c3ccccc3F)nn2)O[C@@H]1CO	-1	-1	1	-1
Cc1ccc(S(=O)(=O)Nc2nc3ccccc3nc2Nc2cccc(S(=O)(=O)N3CCCC3)c2)cc1	-6	-2	0	0
CCn1c(SCC(N)=O)nc2cc(S(=O)(=O)N3CCOCC3)ccc21	4	0	0	0
COC(CNC(=O)c1ccc2c3c(onc13)-c1ccccc1C2=O)OC	1	50*	0	1
CN1C(=O)c2cc(NC(=O)c3cccc(F)c3)ccc2OC[C@H]2O[C@H](CC(=O)NCC3CC3)CC[C@@H]21	3	0	0	-8
CO[C@H]1CN(C)C(=O)c2cc(NC(=O)c3ccccc3F)ccc2OC[C@H](C)N(CC2CC2)C[C@@H]1C	-4	-2	0	-1
COc1ncc(-c2ccc(N3C(c4ccsc4)=Cc4ccc(F)cc4C3CC(=O)c3ccco3)cc2)cn1 (stereo not given)	·	-3	0	-3
CCOC(=O)C(=O)N/N=C/c1ccco1	·	36*	0	0

Compound activity (PubChem)
